Laboratory results as given in PubChem BioAssay (NCI).
Compounds without any hit were thinned out: in the full panel of roughly 83,000, 20% have a hit.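 Plates (96-well) were seeded with cells, treated with compound at one concentration, and incubated for 48 hours before percent growth was determined.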 Calls of active or inactive are those of the source. How the source made its calls: active means growth percent below 10; inactive means the rest.

Key:
Test in all cases: NCI-60 one-dose screen, 48 h (100 = growth as untreated, 0 = no growth, -100 = all killed)
Conditions in all cases: 10 µM unless noted
T-47D breast = system: T-47D breast
BT-549 breast = system: BT-549 breast
MDA-MB-435 melanoma = system: MDA-MB-435 melanoma
SW-620 colon = system: SW-620 colon
MCF7 breast = system: MCF7 breast
HCT-116 colon = system: HCT-116 colon
HCC-2998 colon = system: HCC-2998 colon
KM12 colon = system: KM12 colon

Measured: growth

Cc1cc(N2CCCCC2)nc(N(CCCNc2ccnc3cc(Cl)ccc23)Cc2ccco2)n1
inactive: T-47D breast 26.9% | BT-549 breast 27.3% | MCF7 breast 11.7% | HCC-2998 colon 54.7% | KM12 colon 28.9%
active: MDA-MB-435 melanoma -9.54% | SW-620 colon 9.49% | HCT-116 colon 0.453%

COc1ccc(-c2nc3ccccn3c2-c2nc3ccc(Cl)cc3[nH]2)cc1
inactive: T-47D breast 75% | BT-549 breast 94.4% | MDA-MB-435 melanoma 86.9% | SW-620 colon 88.4% | MCF7 breast 79.6% | HCT-116 colon 93.5% | HCC-2998 colon 97.6% | KM12 colon 86.4%

O=C1CCC/C=C\C[C@H]2C=C(Cl)C(=O)/C2=C/C[C@H](CCCCC(F)(F)F)OC(=O)CCC/C=C\C[C@H]2C=C(Cl)C(=O)/C2=C/C[C@H](CCCCC(F)(F)F)O1
active: T-47D breast -7.29% [7.5 µM] | BT-549 breast -43.8% [7.5 µM] | MDA-MB-435 melanoma -14.3% [7.5 µM] | SW-620 colon -30.8% [7.5 µM] | MCF7 breast -38.9% [7.5 µM] | HCT-116 colon -93.4% [7.5 µM] | HCC-2998 colon -54.7% [7.5 µM] | KM12 colon -60.3% [7.5 µM]

CC1(C)CC[C@]2(CO)CC[C@]3(C)C(=CC[C@@H]4[C@@]5(C)CC[C@H](NCO)C(C)(C)[C@@H]5CC[C@]43C)[C@@H]2C1
active: T-47D breast 4.47% | MDA-MB-435 melanoma -5.37% | SW-620 colon -71.9% | MCF7 breast -26.3% | HCT-116 colon -78.2% | HCC-2998 colon 6.82% | KM12 colon -80.7%
inactive: BT-549 breast 59.1%

CCN1CCN(C(=O)[C@@]2(C)CC[C@]3(C)CC[C@]4(C)C(=CC(=O)[C@@H]5[C@@]6(C)CC[C@H](OCCC#N)C(C)(C)[C@@H]6CC[C@]54C)[C@@H]3C2)CC1
inactive: T-47D breast 66% | BT-549 breast 79% | MDA-MB-435 melanoma 81.5% | SW-620 colon 97.9% | MCF7 breast 78.2% | HCT-116 colon 80.6% | HCC-2998 colon 101% | KM12 colon 98.5%

CC(C)=CCC/C(C)=C/CC/C(C)=C/CSC[C@H](NC(=O)CCCCCN1CCN(C)CC1)C(=O)NC1CCCCCC1
active: SW-620 colon -22.1% | MCF7 breast 7.39% | HCT-116 colon -61%
inactive: T-47D breast 36.9% | BT-549 breast 90.5% | MDA-MB-435 melanoma 50.2% | HCC-2998 colon 19.3% | KM12 colon 66.1%

Cn1cnc2c1c(=O)n(CCC(=O)Nc1ccc(F)cc1)c(=O)n2C
inactive: T-47D breast 89.7% | BT-549 breast 91.1% | MDA-MB-435 melanoma 108% | SW-620 colon 107% | MCF7 breast 101% | HCT-116 colon 86.5% | HCC-2998 colon 108% | KM12 colon 102%

Cn1c(=O)c2c(ncn2CC(=O)Nc2ccc(S(N)(=O)=O)cc2)n(C)c1=O
inactive: T-47D breast 93.2% | BT-549 breast 92.8% | MDA-MB-435 melanoma 108% | SW-620 colon 103% | MCF7 breast 98.6% | HCT-116 colon 92.7% | HCC-2998 colon 114% | KM12 colon 101%

Cc1ccc(S(=O)(=O)Nc2ccc(-c3cc(-c4cccc(F)c4)c(C#N)c(N)n3)cc2)cc1
inactive: MDA-MB-435 melanoma 19.6% | MCF7 breast 11.3% | HCC-2998 colon 39.7% | KM12 colon 46.7%
active: T-47D breast -27.2% | BT-549 breast 7.45% | SW-620 colon -31.7% | HCT-116 colon -73.2%

Cc1ccc(-c2nn(Cc3cn(-c4cc(C)nc5ccccc45)nn3)c3ncnc(N)c23)cc1
inactive: T-47D breast 19.6% | BT-549 breast 64.4% | MDA-MB-435 melanoma 50.2% | SW-620 colon 82.4% | MCF7 breast 34.6% | HCT-116 colon 53.8% | HCC-2998 colon 76.4% | KM12 colon 74.4%

CC1(n2nnnc2N2CCCN(c3ncccc3N)CC2)CCC1
inactive: T-47D breast 101% | BT-549 breast 99.4% | MDA-MB-435 melanoma 99.5% | SW-620 colon 104% | MCF7 breast 95.5% | HCT-116 colon 84.1% | HCC-2998 colon 108% | KM12 colon 102%

COc1ccc(O)c(-c2cc(-c3ccc(Cl)cc3)c(C#N)c(=O)[nH]2)c1
inactive: T-47D breast 57.3% | SW-620 colon 74.7% | MCF7 breast 46.6% | HCT-116 colon 73.4% | HCC-2998 colon 70.6% | KM12 colon 57.6%
active: BT-549 breast 9.41% | MDA-MB-435 melanoma 5.98%

COC(c1ccccc1)(c1ccccc1)c1ccccc1
inactive: T-47D breast 87.1% | BT-549 breast 95.7% | MDA-MB-435 melanoma 108% | SW-620 colon 99.1% | MCF7 breast 115% | HCT-116 colon 104% | HCC-2998 colon 142% | KM12 colon 82.2%
